Dicer inh: inhibitors of human Dicer processing of pre-microRNA. Q9UPY3. cat-ELCCA pre-miR-21 Dicer processing, chemiluminescence; stronger effect = higher value. z-score at 25 µM. 47,000 compounds, 6% hits. AID 1347074; in the data active means z-score above about 3, passing the limit was not always enough;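 further: plate controls were vehicle for no effect and no enzyme for full effect; higher signal means more uncleaved substrate so more Dicer inhibition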
Numbers without * were called inactive. Many of the other results were omitted from the sample, so hits are more common in it than they were.

SMILES | Dicer inh
Cc1cc(C)c2c(=O)c(/C=C3/SC(=S)N(c4ccc(F)cc4)C3=O)coc2c1 | 5.5*
FC(F)(F)c1cnc(Sc2cccs2)c(Cl)c1 | -2.1
Cn1c(=O)n(C)c2cc(S(=O)(=O)Nc3ccccc3O)ccc21 | -0.21
COc1ccccc1N1CCN(C2CCN(S(=O)(=O)c3ccc(Cl)cc3)CC2)CC1 | 3.6*
CSc1nn(-c2ccccc2)cc1C(N)=S | -0.12
COc1ccc(-c2n[nH]c(=S)n2-c2cccc(C(F)(F)F)c2)cc1 | -0.41
S=C(NNc1ccccc1)Nc1c(Cl)cccc1Cl | -2.6
NN/C(N)=N/C(N)=Nc1ccccc1F | 2
CCCCCCCCC(=O)Nc1nc2c(s1)CCc1cc(OC)ccc1-2 | -0.7
O=C(O)c1ccc(-n2nnnc2SCC(=O)N2CCOCC2)cc1 | 0.41
Cc1nc(-c2ccc(NS(=O)(=O)c3ccc(Cl)cc3)cc2)cs1 | 5.9*
Cc1nc2ccccn2c1-c1csc(Nc2ccccn2)n1 | 9.1
Cc1cc(=O)oc2cc(NS(=O)(=O)c3ccccc3)ccc12 | 1.4
Cc1cccc(C)c1NC(=O)c1c(C(F)(F)F)ccnc1SCCN(C)C | -1.6
Cc1cc(C)nc(SCC(=O)N2c3ccccc3CCc3ccccc32)n1 | 1.6
CCOC(=O)N1CCC(N2CCN(S(=O)(=O)c3ccc(OC)cc3)CC2)CC1 | 0.1
CC(C)c1c(O)nc(SCCN2CCOCC2)[nH]c1=O | -0.1
O=C(Nc1ccccc1)OC1CN(C(c2ccccc2)c2ccccc2)C1 | -0.21
CC1CCN(c2oc(-c3cccs3)nc2S(=O)(=O)c2ccccc2)CC1 | 0.05
CCOc1cc(C2C(C(=O)OC3CCCC3)=C(C)NC3=C2C(=O)CCC3)cc(Br)c1O (configuration not stated) | 1.7
CCOC(=O)C1=C(C)NC2=C(C(=O)CC(c3ccc(OC)cc3)C2)C1c1ccc(OC)cc1 (configuration not stated) | 1.3
Cc1c(Cc2ccccc2)c(=O)oc2cc(OS(C)(=O)=O)ccc12 | -0.99
O=C(/C=C(\CC(=O)c1ccccc1)c1ccc(Cl)cc1)c1ccccc1 | -1.6
Cc1ccc(CSc2nnc3c(n2)OC=Nc2ccccc2-3)cc1 | 2.5
CCSc1nnc2c(n1)OC(c1ccc(O)c(O)c1)Nc1ccccc1-2 (configuration not stated) | 2.3
SMILES | Dicer inh
CCNc1nc(NC(C)C)nc(OCCNS(=O)(=O)c2ccc(C)cc2)n1 | 1.5
NC(=O)c1nn2c(c1Br)NC(c1ccccc1)CC2C(F)(F)F (configuration not stated) | 3.8*
CC(CNc1ccccc1)C(=Nc1ccccc1)Nc1ccccc1 (configuration not stated) | 1.4
Cc1nc(N2C(=O)c3oc4ccccc4c(=O)c3C2c2ccc(O)cc2)sc1C (configuration not stated) | -1.9
Oc1c(C(Nc2ccccc2Cl)c2ccccn2)ccc2cccnc12 (configuration not stated) | 14
N#Cc1c(Cl)cccc1OCC(F)(F)F | 0.95
Cc1c(/C=C/C(=O)Oc2c(Cl)cccc2Cl)sc2ccccc12 | -0.72
Cc1nn(-c2ccccc2)c2[nH]c(=O)c(C#N)c(-c3ccc(Cl)cc3)c12 | -0.79
Cc1c2occ(-c3ccc(F)cc3)c2cc2c1oc(=O)c1ccccc12 | 4.2*
Cc1ccc(-c2n[nH]c(=O)c3ccccc23)cc1S(=O)(=O)NC(C)C | 3.6*
CC(C)/C(=N\O)c1ccc([N+](=O)[O-])cc1 | -0.94
CSc1nnc2c(n1)OC(C)=Nc1ccccc1-2 | 0.37
O=C(O)c1ccc(N2C(=O)c3cccnc3C2=O)cc1 | 4.5*
CCOCCOC(=O)COc1ccc2c(=O)c(Oc3cccc(C)c3)coc2c1 | -1.4
O=C(O)CSc1nc2cc(Cl)ccc2s1 | 1.8
CCOC(=O)N1CCC(N/C=C(\C(C)=O)S(=O)(=O)c2ccc(Cl)cc2)CC1 | -1.9
Cc1ncc(S(=O)(=O)Cc2cccs2)c(N)n1 | 5.2*
O=C(O)CSCC(=O)Nc1ccccn1 | 8.4
CC(=O)n1c2c(c3ccccc31)OC(N)=C(C#N)C2c1ccc(Cl)cc1 (configuration not stated) | -0.43
Cc1ccc(CN(C)CCc2ccccn2)cc1 | 1.5
O=C(Nc1cccnc1)c1cc2nc(-c3ccc(Cl)cc3)cc(C(F)(F)F)n2n1 | -2.2
O=C1c2cccc3c(Sc4ccccc4)ccc(c23)C(=O)N1NCCO | 3.2*
CC(C)COC(=O)NC(C)C(=O)O (configuration not stated) | -0.02
O=C1NC(c2ccccc2)=N/C1=C/c1ccc(Cl)cc1Cl | 0.69
Cc1cccc(NC(=S)N2CC(C)OC(C)C2)c1 (configuration not stated) | -1.4
SMILES | Dicer inh
COc1ccc(C(Nc2cccc(C)n2)c2ccc3cccnc3c2O)cc1 (configuration not stated) | 9.1*
O=c1sn(-c2ccc([N+](=O)[O-])cc2Cl)c(=O)n1CC1CC1 | -0.95
N#C/C(=C\N1CCOCC1)C(=O)Nc1ccc(F)c(Cl)c1 | -0.47
COc1ccc(Br)cc1C1NC(=O)c2c(sc3c2CCCC3)N1 (configuration not stated) | -0.09
O=C1/C(=C\c2cccs2)N=C(c2ccccc2)N1Cc1ccc(Cl)cc1 | -0.52
CCOc1ccc(C(C)(C)C)cc1S(=O)(=O)n1cnc2ccccc21 | -1.8
CC(C)OC(=O)c1cc2nc(-c3ccccc3)cc(C(F)(F)F)n2n1 | -0.06
Nc1ccc(Nc2ccc(N)cc2S(=O)(=O)O)cc1 | 44*
COc1ccc(/C=C/c2nc3n(n2)C=COc2ccccc2-3)cc1 | 0.55
